The target in assay [1] is 6-phosphogluconate dehydrogenase, decarboxylating (Homo sapiens) (UniProt P52209). Kind of assay: 6PGD enzyme inhibitors, primary screen, biochemical, human, recombinant enzyme, NADPH absorbance (AID 1159550;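 active means at least 20% inhibition of 6-phosphogluconate dehydrogenase activity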). The conditions noted are these: recombinant 6PGD, NADPH absorbance 341 nm; at 10 µM; stronger effect = higher value.
Assay [2] has as its system Hepatitis C virus NS3 helicase. Nature of the assay: HCV NS3 helicase inhibitors, primary screen, biochemical, fluorescence polarization, NIH Clinical Collection (AID 743270; call rule not given here). The note with it: NS3 helicase binding to Cy5-dT15 DNA, stronger effect = higher value, concentration not given here.
Assay [3] can be described thus: modulation of C. elegans fzo-1 (AID 1259413; call rule not given here;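 further: fzo-1 mutant C. elegans worms in liquid wells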). The conditions noted are these: C. elegans fzo-1 modulator screen, mean read-out; stronger effect = higher value.
Assay [4] can be described thus: differential killing of epithelial or mesenchymal cells, primary screen, imaging, PC-3E GFP, TEM4-18 mCherry, co-culture (AID 1345086;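 active means compounds killing one labelled cell type while sparing the other, by normalised counts and ratio limits, not self-fluorescent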;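 on all read-outs here: cells exposed to compound for 72 h before imaging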;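 on red/green cell ratio (normalised): normalised mesenchymal count divided by normalised epithelial count so high means epithelial killing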). The note with it: imaging cell counts, at 1 µM; for red/green cell ratio (normalised): actives lie on both sides, counts scaled to control wells, 1 = unselective.
Assay [5] is described as follows: sensitizers of A549 cells to miR-34 induction, primary screen, imaging, A549 dox-inducible miR-34, nuclei and caspase counts (AID 1347080;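 active means compounds whose cell count with miR-34 switched on is under 0.7 times the count with it off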). The note with it: A549 miR-34 inducible, Hoechst nuclei count, 48 h.
Assay [6] is described as follows: survival rescue of mitochondrial mutant cells in low glucose, primary screen, MELAS cybrids, Rieske KO mouse fibroblasts, CellTiter-Glo (AID 1508586).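 Further: z relative to plate mean and SD of compound and empty wells.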 Background: Cellular ATP, detected with luciferase, serves as a proxy for viable cell number.
The target of assay [7] is NAD(+) hydrolase SARM1 (Homo sapiens) (UniProt Q6SZW1). Nature of the assay: SARM1 TIR NADase inhibitors, cell lysate, NAD-Glo luminescence (AID 1508614;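 active means compound whose remaining NAD level is above about 45 nM, limit read from the data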). The conditions noted are these: SAM-TIR HEK293T lysate NADase, at 1 µM, stronger effect = higher value.
Chain of NAD(+) hydrolase SARM1 (Homo sapiens) (Q6SZW1 whole entry, looked up, the tested form may be a part): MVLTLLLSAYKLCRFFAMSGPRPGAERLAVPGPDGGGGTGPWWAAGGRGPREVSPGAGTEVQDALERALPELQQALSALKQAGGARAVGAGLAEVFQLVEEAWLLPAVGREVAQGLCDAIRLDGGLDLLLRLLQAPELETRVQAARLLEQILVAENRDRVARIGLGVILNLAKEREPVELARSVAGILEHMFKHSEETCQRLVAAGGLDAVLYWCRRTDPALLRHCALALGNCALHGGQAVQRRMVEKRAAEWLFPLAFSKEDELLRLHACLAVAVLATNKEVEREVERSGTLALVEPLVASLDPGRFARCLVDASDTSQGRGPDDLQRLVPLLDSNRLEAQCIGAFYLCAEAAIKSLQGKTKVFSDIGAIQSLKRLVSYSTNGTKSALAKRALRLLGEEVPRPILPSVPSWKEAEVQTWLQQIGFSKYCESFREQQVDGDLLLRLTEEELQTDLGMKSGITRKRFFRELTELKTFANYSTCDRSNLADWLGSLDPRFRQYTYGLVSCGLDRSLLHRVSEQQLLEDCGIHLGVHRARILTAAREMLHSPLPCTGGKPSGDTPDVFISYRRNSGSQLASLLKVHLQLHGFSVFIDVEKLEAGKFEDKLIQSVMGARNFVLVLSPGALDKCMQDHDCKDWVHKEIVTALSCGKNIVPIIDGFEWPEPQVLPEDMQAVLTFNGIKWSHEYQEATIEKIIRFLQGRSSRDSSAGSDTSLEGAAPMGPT
The target of assay [8] is Mitogen-activated protein kinase 7 (Homo sapiens) (UniProt Q13164). Kind of assay: ERK5 transactivation activators in reporter cells, primary screen, cell-based, HTS (AID 1508626;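 active means luciferase signal above three times the same-plate solvent-only control wells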;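 further: luciferase driven by Gal4-ERK5 fusion binding five Gal4 sites before minimal TATA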). The conditions noted are these: HeLa Gal4-ERK5 transactivation, 18 h, at 5 µM, stronger effect = higher value.
Chain of Mitogen-activated protein kinase 7 (Homo sapiens) (Q13164 whole entry, looked up, the tested form may be a part): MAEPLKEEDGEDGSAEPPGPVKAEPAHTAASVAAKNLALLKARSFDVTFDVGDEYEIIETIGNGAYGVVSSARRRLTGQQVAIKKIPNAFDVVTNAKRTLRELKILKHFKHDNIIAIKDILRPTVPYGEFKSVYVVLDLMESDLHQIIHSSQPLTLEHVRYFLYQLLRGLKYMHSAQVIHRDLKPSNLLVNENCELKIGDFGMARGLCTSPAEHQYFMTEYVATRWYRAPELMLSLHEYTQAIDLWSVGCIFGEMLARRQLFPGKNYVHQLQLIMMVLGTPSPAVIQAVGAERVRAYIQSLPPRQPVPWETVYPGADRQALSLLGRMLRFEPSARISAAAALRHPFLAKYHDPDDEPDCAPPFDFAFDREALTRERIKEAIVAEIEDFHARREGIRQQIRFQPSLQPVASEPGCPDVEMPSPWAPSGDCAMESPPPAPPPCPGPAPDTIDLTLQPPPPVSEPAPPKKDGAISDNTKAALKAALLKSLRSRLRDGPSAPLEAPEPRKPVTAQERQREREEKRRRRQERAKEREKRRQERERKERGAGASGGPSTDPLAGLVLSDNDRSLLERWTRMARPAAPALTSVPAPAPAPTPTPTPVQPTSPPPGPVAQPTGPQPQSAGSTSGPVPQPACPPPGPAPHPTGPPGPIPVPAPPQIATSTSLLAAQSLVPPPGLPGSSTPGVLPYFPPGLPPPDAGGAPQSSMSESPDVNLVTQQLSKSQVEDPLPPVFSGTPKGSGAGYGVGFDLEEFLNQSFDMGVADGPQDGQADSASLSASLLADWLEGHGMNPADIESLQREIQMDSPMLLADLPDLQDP
The nature of assay [9]: viability rescue of complex I mutant cybrids, primary screen, cell-based, galactose medium, ATP luminescence (AID 1645843;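 active means z-score of at least 1.8 in each of two replicates, scored against plate mean and spread of sample wells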;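 further: positive z means more ATP and so rescue of galactose-driven cybrid death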). The conditions noted are these: complex I mutant cybrid cells, 72 h, stronger effect = higher value.
[10] abbreviates: measured here: epithelial PC-3E GFP cell survival.
Setting [11] is: measured here: mesenchymal TEM4-18 mCherry cell survival.
Where [12] appears, read: MELAS cybrid survival, CellTiter-Glo 48 h, stronger effect = higher value.
[13] abbreviates: Rieske KO mouse fibroblast survival, CellTiter-Glo 72 h.

Molecules are shown by their SMILES. Where “and” joins values, the source holds several entries; their conditions need not be identical. Identical values can stand only once. Calls of active or inactive are those of the source.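 How the source made its calls, unless noted: active means mean z-score across replicates of 1.96 or higher in either the MELAS or the Rieske mutant cell line; inactive means the rest.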

Chain of 6-phosphogluconate dehydrogenase, decarboxylating (Homo sapiens) (P52209 whole entry, looked up): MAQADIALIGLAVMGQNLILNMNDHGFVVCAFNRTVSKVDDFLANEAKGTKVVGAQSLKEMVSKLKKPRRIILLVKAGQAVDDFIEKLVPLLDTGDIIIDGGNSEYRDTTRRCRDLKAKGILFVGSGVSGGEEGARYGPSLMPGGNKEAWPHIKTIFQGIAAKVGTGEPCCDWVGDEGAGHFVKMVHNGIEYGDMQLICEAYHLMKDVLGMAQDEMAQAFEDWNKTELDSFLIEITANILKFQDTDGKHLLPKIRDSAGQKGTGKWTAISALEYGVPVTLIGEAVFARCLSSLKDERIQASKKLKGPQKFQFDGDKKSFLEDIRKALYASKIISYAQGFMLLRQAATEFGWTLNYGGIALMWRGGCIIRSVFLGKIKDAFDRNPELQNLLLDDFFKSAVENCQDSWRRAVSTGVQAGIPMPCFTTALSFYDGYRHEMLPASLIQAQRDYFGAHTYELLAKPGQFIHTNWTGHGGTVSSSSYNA

As for `O=C/C=C/c1ccc(O)cc1`, the inhibition in [1] is 1.58% (inactive).
`C=C1C(CCl)(CCl)C2(Cl)C(Cl)C(Cl)C1(Cl)C2(Cl)Cl` (stereo unspecified): the inhibition in assay [1] was -11.7% (inactive).
Regarding `COC(=O)[C@H](c1ccccc1Cl)N1CCc2sccc2C1`, the inhibition in assay [2] is -9.55% (inactive); in assay [1], 3.19% (inactive). Besides, in assay [3], the mean signal is 252 (inactive). In addition, the red/green cell ratio (normalised) in assay [4] was 1.19 (inactive). For the same compound, the normalised cell number in assay [4] (setting [10]) stood at 1.15; in assay [4] (setting [11]) it was 1.36. Moreover, the fold change in assay [5] (stronger effect = lower value, cell number ratio, induced over uninduced) is 0.979 (inactive) and 0.893 (inactive) and 0.849 (inactive); in assay [5] (measured here: relative caspase fold change +Dox/-Dox) it was 1.69 and 3.06 and 2.09. The cell count was 9850 and 11200 and 8380 in assay [5] (measured here: total cells with miR-34 induction, stronger effect = lower value); 10100 and 12600 and 9870 in assay [5] (measured here: total cells without miR-34 induction). The z-score in assay [6] (setting [12]) was -0.401 (inactive) and -0.448 (inactive); in assay [6] (setting [13]), -0.332 and -1.48; in [9], -0.555 (inactive) and -0.06 (inactive). The remaining NAD in [7] was 10 nM (inactive). The luciferase signal in [8] is 20 AU (inactive).
Take `CNCCC(Oc1ccc(C(F)(F)F)cc1)c1ccccc1` (stereo unspecified): the inhibition in [2] is -2.27% (inactive); in assay [1], 19% (inactive). For the same compound, the mean signal in [3] was 190 (inactive). Besides, the red/green cell ratio (normalised) in assay [4] is 1 (inactive). The normalised cell number was 1.16 in assay [4] (setting [10]) and 1.15 in assay [4] (setting [11]). Besides, the z-score in assay [6] (setting [12]) was 1.26 (inactive) and -0.395 (inactive) and -0.285 (inactive); in assay [6] (setting [13]), -2.64 and 0.201 and 0.197. Also, the remaining NAD in assay [7] was 10 nM (inactive).

The inhibition is the relative decrease from the control value, in per cent.

(Values after PubChem BioAssay.)
